Common to all, as to assay: DAPPL (digital affinity profiling via proximity ligation, sequencing); 10 mM Tris-HCl pH 7.5, 50 mM NaCl, 1 mM DTT, 4% glycerol, room temperature, 30 min; GST-TFs on glutathione beads, 16-mer random dsDNA library, 0.1% formaldehyde crosslink after washing; high values mean tight binding
What all share (details): protein: recombinant; tags: N-terminal GST; dsDNA, one strand shown

One experiment addresses T1, FLI1 (Homo sapiens, UniProt Q01543 1-452).
T1 sequence: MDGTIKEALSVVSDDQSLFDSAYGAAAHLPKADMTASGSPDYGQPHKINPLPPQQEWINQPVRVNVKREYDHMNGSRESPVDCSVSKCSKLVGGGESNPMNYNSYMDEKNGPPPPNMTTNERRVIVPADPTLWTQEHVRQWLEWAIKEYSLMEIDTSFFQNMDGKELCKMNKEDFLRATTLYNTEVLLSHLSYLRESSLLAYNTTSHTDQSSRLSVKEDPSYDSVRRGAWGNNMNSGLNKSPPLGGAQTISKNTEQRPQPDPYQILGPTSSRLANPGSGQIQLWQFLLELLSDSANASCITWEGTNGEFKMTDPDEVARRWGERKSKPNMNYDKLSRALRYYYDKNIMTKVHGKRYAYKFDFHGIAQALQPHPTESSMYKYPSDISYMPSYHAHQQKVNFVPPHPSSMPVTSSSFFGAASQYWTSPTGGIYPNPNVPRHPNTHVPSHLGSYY
An outline of the steps: (§1)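 GST fusions of human transcription factors were expressed in yeast and captured with glutathione beads. Once given DNA barcodes and pooled alongside a tag-only sample, they were incubated for 30 min at room temperature with 200 nmole of a random double-stranded 16-mer DNA library in Tris/NaCl/DTT/glycerol buffer, then washed, crosslinked (0.1% formaldehyde), proximity-ligated, PCR-amplified and sequenced on an Illumina NextSeq500. The binding signal of each hexamer is its read frequency for a factor divided by its frequency for the tag-only sample.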

For the next experiment, the target named is T2, ELK1 (Homo sapiens, UniProt P19419 1-428).
T2 sequence: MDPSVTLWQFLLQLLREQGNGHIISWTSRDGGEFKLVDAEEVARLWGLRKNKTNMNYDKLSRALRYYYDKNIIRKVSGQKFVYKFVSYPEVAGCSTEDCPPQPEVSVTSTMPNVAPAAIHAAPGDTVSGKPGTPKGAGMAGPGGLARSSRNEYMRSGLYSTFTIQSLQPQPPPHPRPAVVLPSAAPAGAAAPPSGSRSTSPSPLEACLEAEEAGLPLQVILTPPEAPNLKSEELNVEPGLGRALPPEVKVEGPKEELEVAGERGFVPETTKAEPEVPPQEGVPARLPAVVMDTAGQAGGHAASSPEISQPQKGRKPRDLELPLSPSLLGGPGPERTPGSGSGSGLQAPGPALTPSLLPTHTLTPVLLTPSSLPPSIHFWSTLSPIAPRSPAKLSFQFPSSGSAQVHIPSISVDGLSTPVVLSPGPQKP
The essentials:
as §1

The next experiment has as its target T3, GABPA (Homo sapiens, UniProt Q06546 1-454).
T3 sequence: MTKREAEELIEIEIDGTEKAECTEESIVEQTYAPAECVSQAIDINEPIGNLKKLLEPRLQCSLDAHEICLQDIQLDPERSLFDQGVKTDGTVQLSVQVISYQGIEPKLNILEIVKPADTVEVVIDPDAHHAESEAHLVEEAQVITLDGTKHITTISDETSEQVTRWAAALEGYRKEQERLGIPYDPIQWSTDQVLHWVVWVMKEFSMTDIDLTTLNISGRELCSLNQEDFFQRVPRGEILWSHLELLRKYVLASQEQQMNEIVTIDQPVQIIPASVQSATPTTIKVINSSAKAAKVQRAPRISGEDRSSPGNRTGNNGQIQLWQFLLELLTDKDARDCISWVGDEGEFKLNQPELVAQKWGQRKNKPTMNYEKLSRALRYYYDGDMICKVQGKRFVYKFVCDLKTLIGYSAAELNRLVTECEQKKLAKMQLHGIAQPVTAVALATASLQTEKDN
An outline of the steps:
as §1

The target in another experiment is T4, ERG (Homo sapiens, UniProt P11308 1-479).
T4 sequence: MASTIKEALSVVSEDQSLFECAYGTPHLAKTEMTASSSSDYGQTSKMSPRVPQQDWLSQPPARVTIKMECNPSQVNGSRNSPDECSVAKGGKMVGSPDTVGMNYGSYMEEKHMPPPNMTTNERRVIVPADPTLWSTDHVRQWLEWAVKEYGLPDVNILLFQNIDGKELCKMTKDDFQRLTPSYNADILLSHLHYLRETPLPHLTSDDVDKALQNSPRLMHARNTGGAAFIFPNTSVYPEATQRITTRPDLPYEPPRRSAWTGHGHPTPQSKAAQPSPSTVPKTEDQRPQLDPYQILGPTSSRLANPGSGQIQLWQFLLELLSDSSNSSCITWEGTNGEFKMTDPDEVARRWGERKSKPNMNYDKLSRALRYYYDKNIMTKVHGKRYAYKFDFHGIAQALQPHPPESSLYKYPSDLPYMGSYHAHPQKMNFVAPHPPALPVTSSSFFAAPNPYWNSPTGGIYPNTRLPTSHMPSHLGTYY
An outline of the steps: as §1

Another experiment has as its target ELF1 (Homo sapiens, UniProt P32519 1-619). An outline of the steps:
as §1

The target of the next experiment is T5, EHF (Homo sapiens, UniProt Q9NZC4 1-300).
T5 sequence: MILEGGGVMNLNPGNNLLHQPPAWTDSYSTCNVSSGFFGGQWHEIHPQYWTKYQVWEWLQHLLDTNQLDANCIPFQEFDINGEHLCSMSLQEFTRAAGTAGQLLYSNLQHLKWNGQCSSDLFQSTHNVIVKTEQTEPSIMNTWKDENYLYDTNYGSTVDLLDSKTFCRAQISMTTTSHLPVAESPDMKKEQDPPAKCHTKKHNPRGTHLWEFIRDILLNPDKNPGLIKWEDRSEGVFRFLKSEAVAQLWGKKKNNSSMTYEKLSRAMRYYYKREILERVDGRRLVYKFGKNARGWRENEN
The essentials: as §1

The target of a further experiment is SPI1 (Homo sapiens, UniProt P17947 1-270). The essentials:
as §1

In the next experiment the target is SPIB (Homo sapiens, UniProt Q01892 1-262). The essentials: as §1
For a further experiment, the target named is T6, ELK3 (Homo sapiens, UniProt P41970 1-407).
T6 sequence: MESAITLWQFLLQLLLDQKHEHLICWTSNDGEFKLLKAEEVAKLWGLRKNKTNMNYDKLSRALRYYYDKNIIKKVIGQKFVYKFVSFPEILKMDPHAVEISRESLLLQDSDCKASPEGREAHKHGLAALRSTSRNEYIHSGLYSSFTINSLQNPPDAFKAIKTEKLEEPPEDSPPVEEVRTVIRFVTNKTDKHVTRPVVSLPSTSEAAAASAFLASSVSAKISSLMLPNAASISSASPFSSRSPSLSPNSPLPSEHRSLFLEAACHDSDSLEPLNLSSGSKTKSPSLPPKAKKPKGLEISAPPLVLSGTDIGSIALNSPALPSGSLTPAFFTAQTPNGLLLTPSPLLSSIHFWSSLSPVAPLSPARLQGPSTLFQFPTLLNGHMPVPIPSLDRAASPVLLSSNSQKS
An outline of the steps: as §1

Another experiment addresses T7, FEV (Homo sapiens, UniProt Q99581 1-238).
T7 sequence: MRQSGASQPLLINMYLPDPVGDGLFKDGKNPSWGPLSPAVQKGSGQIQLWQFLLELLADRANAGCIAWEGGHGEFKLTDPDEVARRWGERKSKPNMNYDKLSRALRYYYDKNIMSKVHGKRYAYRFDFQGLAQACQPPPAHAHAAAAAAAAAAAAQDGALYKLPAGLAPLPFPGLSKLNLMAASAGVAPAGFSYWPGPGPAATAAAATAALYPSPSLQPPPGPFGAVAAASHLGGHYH
The essentials: as §1

The target in a further experiment is ETV5 (Homo sapiens, UniProt P41161 1-510). An outline of the steps:
as §1

In another experiment the target is T8, SPIC (Homo sapiens, UniProt Q8N5J4 1-248).
T8 sequence: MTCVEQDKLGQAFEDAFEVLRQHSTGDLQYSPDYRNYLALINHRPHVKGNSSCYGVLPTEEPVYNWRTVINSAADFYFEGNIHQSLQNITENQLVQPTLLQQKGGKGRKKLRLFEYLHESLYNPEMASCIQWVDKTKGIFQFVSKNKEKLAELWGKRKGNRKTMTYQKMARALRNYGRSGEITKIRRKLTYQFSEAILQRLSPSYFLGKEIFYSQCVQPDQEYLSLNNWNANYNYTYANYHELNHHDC
The essentials:
as §1

Another experiment deals with ELF4 (Homo sapiens, UniProt Q99607 1-663). An outline of the steps: as §1
For the next experiment, the target named is T9, ELK4 (Homo sapiens, UniProt P28324-2 1-405).
T9 sequence: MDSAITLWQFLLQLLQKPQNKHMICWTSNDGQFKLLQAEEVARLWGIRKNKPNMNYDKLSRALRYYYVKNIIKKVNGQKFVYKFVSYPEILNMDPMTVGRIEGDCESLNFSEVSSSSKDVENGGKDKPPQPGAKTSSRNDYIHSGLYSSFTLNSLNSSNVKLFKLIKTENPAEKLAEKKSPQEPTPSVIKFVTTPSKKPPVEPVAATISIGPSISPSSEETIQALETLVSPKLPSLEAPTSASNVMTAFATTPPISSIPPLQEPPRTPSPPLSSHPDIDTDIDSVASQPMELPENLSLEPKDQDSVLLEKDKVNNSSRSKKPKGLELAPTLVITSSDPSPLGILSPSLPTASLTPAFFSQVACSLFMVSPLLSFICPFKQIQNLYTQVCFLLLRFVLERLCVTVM
The essentials:
as §1

The target in the next experiment is T10, ETV2 (Homo sapiens, UniProt O00321 1-342).
T10 sequence: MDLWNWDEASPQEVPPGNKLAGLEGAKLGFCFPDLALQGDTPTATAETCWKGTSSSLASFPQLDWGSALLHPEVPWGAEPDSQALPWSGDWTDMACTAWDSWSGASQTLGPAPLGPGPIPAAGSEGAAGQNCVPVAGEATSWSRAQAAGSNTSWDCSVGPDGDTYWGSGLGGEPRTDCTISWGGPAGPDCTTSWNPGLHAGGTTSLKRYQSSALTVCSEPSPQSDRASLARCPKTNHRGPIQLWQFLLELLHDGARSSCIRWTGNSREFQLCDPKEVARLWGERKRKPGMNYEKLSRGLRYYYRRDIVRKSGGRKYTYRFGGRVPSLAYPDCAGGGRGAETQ
The essentials:
as §1

A further experiment has as its target T11, ELF3 (Homo sapiens, UniProt P78545 1-371).
T11 sequence: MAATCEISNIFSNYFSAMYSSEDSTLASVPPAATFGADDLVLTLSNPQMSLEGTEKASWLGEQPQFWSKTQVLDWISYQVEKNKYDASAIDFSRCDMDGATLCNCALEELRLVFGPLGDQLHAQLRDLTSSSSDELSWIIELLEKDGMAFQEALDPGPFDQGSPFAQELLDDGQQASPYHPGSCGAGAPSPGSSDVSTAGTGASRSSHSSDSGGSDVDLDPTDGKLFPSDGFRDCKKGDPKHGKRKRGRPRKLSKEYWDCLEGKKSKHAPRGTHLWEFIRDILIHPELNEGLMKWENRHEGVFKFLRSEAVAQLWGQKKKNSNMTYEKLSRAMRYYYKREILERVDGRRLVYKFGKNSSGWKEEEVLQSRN
An outline of the steps:
as §1

Another experiment concerns the target ETV1 (Homo sapiens, UniProt P50549 1-477). An outline of the steps: as §1

Chain of ELF4 (Q99607 whole entry): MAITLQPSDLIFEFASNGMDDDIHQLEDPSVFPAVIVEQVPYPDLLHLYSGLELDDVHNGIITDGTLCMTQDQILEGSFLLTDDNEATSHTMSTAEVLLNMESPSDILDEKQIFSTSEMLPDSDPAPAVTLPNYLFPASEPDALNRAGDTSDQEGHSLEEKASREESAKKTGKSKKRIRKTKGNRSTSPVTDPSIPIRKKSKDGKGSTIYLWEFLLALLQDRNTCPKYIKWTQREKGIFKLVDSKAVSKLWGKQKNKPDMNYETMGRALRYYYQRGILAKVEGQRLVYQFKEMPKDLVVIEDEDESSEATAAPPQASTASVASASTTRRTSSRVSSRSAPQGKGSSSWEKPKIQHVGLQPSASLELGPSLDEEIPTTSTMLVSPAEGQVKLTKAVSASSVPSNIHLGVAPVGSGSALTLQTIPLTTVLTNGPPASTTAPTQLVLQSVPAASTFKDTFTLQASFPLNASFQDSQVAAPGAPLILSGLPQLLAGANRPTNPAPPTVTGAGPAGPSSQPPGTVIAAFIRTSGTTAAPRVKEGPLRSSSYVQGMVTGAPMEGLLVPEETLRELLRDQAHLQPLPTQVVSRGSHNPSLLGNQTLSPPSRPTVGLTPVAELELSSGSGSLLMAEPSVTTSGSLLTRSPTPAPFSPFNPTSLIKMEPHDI
Chain of ETV5 (P41161 whole entry): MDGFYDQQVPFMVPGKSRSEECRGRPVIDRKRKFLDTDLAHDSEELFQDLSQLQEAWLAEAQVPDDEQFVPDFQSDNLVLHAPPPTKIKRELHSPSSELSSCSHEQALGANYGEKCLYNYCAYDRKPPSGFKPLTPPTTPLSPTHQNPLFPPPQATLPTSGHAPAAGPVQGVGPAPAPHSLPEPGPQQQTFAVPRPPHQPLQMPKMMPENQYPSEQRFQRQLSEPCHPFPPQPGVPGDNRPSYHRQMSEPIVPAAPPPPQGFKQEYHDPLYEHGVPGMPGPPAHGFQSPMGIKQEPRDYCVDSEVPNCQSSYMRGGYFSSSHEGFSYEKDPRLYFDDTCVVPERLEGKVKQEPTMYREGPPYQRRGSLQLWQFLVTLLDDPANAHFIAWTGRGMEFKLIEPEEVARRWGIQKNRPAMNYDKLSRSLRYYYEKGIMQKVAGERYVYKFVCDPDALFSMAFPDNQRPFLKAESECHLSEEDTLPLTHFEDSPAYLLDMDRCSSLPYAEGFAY
Chain of ELF1 (P32519 whole entry): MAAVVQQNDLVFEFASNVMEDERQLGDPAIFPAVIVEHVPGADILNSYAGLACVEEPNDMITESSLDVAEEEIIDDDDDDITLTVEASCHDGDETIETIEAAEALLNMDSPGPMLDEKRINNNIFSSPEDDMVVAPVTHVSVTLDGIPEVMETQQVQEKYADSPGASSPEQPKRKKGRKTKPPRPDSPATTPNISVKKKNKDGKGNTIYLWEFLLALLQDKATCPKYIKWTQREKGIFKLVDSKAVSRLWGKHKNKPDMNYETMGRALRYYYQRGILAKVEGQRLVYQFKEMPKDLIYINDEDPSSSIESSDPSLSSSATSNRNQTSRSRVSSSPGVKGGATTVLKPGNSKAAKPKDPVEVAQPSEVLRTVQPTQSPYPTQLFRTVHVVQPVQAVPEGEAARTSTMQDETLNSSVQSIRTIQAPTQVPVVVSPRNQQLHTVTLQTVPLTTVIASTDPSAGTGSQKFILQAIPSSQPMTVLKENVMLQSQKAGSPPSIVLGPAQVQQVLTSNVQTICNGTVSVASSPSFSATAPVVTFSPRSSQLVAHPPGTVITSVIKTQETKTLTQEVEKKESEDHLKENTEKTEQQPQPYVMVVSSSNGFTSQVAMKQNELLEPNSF
Chain of ETV1 (P50549 whole entry): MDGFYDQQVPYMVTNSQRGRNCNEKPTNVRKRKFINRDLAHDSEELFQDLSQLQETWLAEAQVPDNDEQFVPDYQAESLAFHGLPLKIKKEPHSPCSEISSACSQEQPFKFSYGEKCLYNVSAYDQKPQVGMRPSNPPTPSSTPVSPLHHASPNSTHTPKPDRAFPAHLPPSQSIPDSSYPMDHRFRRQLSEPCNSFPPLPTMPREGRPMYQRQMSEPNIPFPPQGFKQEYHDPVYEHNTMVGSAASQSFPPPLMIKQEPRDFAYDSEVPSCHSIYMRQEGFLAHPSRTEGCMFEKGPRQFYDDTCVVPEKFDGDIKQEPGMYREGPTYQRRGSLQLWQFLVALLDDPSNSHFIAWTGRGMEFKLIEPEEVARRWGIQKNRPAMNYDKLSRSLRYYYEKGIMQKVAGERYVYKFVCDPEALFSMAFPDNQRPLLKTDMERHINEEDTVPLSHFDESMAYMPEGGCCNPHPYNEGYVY
Chain of SPIB (Q01892 whole entry): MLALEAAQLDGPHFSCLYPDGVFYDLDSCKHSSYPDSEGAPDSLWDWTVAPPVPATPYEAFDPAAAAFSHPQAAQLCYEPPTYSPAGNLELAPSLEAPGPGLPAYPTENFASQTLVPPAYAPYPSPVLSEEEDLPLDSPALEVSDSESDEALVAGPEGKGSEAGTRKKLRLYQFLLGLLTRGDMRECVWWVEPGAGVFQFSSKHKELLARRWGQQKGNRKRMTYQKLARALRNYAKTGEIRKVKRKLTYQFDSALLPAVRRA

In the case of GTCCTC, the binding signal with FLI1 is 1.15 fold enrichment (6-mer frequency, TF over GST control); with ELK1, 1.22 fold enrichment (6-mer frequency, TF over GST control); with GABPA, 1.17 fold enrichment (6-mer frequency, TF over GST control); with ERG, 1.21 fold enrichment (6-mer frequency, TF over GST control); in the experiment with ELF1, 1.18 fold enrichment (6-mer frequency, TF over GST control); in the experiment with EHF it was 1.28 fold enrichment (6-mer frequency, TF over GST control). The binding signal was 1.25 fold enrichment (6-mer frequency, TF over GST control) with SPI1; 1.21 fold enrichment (6-mer frequency, TF over GST control) with SPIB; 1.22 fold enrichment (6-mer frequency, TF over GST control) with ELK3; 1.12 fold enrichment (6-mer frequency, TF over GST control) with FEV; 1.21 fold enrichment (6-mer frequency, TF over GST control) in the experiment with ETV5; 1.14 fold enrichment (6-mer frequency, TF over GST control) in the experiment with SPIC. Moreover, the binding signal with ELF4 was 1.27 fold enrichment (6-mer frequency, TF over GST control); in the experiment with ELK4, 1.34 fold enrichment (6-mer frequency, TF over GST control); with ETV2, 1.4 fold enrichment (6-mer frequency, TF over GST control); with ELF3, 1.16 fold enrichment (6-mer frequency, TF over GST control); with ETV1, 1.25 fold enrichment (6-mer frequency, TF over GST control).
Turning to CAACCT, the binding signal with FLI1 was 1.2 fold enrichment (6-mer frequency, TF over GST control); with ELK1, 1.16 fold enrichment (6-mer frequency, TF over GST control); with GABPA, 1.23 fold enrichment (6-mer frequency, TF over GST control); with ERG, 1.13 fold enrichment (6-mer frequency, TF over GST control); in the experiment with ELF1, 1.2 fold enrichment (6-mer frequency, TF over GST control); with EHF, 1.21 fold enrichment (6-mer frequency, TF over GST control). Further, the binding signal is 1.14 fold enrichment (6-mer frequency, TF over GST control) with SPI1; 1.17 fold enrichment (6-mer frequency, TF over GST control) with SPIB; 1.08 fold enrichment (6-mer frequency, TF over GST control) with ELK3; 1.21 fold enrichment (6-mer frequency, TF over GST control) with FEV; 1.18 fold enrichment (6-mer frequency, TF over GST control) with ETV5; 1.13 fold enrichment (6-mer frequency, TF over GST control) with SPIC. The binding signal in the experiment with ELF4 was 1.11 fold enrichment (6-mer frequency, TF over GST control); with ELK4, 1.15 fold enrichment (6-mer frequency, TF over GST control); with ETV2, 1.28 fold enrichment (6-mer frequency, TF over GST control); with ELF3 it was 1.12 fold enrichment (6-mer frequency, TF over GST control); with ETV1, 1.2 fold enrichment (6-mer frequency, TF over GST control).

The values above are taken from article PMC7862700, “An all-to-all approach to the identification of sequence-specific readers for epigenetic DNA modifications on cytosine”.
